The full ranking holds about 35,000 sequences; the median of “fluorescence intensity (a.u.)” is about 10,000, and the highest 2% start at about 52,000. For the sample, the highest values were picked, then their nearest neighbours and some sequences at random.
Each sequence was assayed against T1, OsWOX13 (Oryza sativa, UniProt Q5QMM3 1-267) (assay: protein-binding microarray (RPBM); PBS, 2% BSA, 51.3 ng/ul salmon testes DNA, 50 uM zinc acetate, 200 nM TF, 25 C, 1 h; high values mean tight binding). Details: protein: recombinant; tags: N-terminal polyhistidine and DsRed monomer fusion (pET32a); label: CyDye5-dUTP incorporated in the synthesized complementary strand; 3' TTTTT single-stranded linker to array surface; dsDNA, one strand shown.
T1 sequence: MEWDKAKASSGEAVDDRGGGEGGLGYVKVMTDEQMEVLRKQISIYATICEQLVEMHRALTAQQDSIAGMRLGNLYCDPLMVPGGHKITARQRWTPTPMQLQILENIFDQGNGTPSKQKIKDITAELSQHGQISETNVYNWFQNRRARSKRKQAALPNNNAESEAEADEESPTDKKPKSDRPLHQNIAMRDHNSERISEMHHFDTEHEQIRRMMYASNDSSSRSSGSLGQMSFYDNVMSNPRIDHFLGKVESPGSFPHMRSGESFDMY
In short: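 For the binding signal, per-feature fluorescence intensity was read in arbitrary units on an Axon 4000B scanner. Before scanning, a 2% BSA-blocked custom Agilent array made double-stranded with Cy5-dUTP was washed after 1 h at 25 °C with 200 nM protein and 50 µM zinc acetate. The proteins were Ni–NTA-purified transcription factors with N-terminal polyhistidine and DsRed fusions, expressed in E. coli BL21-CodonPlus.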

Row | Sequence | binding signal
1 | ATAATGGCATAATTTAAATTTTACAAAATACTTATGACACCGGAGTCACCTAGTGCAG | 12600 fluorescence intensity (a.u.)
2 | TCCTAATTAATGTTAGAAATTTTCCTAATTAATGCTAGAACGGAGTCACCTAGTGCAG | 28600 fluorescence intensity (a.u.)
3 | ATCTTAATTGAAACAAACACAGCTTTAGTATATGCATGTCCGGAGTCACCTAGTGCAG | 58900 fluorescence intensity (a.u.)
4 | TGAATGATTGCTCTTGTGCTAAGAGAATAGACTTTATCCCCGGAGTCACCTAGTGCAG | 32000 fluorescence intensity (a.u.)
5 | TGGATAATTAAGCTCATGAGACGACAACGAACAATGAATGCGGAGTCACCTAGTGCAG | 8610 fluorescence intensity (a.u.)
6 | TTCCGGCCTAGATTGAATCTGGGTTTAACCGTAAGAGTCCCGGAGTCACCTAGTGCAG | 6260 fluorescence intensity (a.u.)
7 | TGTGATTAATTGGTAATCTGCTTTTACAAGCTTCAATTGCCGGAGTCACCTAGTGCAG | 60400 fluorescence intensity (a.u.)
8 | ACCCACCCTTCAATTAGCCTGTGAATTACTACTTTCTAATCGGAGTCACCTAGTGCAG | 7460 fluorescence intensity (a.u.)
9 | GCCTAATTGCTTAATTAGCAGCCAACGGATTCGATTGATCCGGAGTCACCTAGTGCAG | 53900 fluorescence intensity (a.u.)
10 | GATTAATTAATTATTATCCATTGTACACTTCGAAAATTGGCGGAGTCACCTAGTGCAG | 60500 fluorescence intensity (a.u.)
11 | TTATAACACAAATAATATAATAGATATATAGACTGTTGTCCGGAGTCACCTAGTGCAG | 3650 fluorescence intensity (a.u.)
12 | GAGTGGTAAATAATTAATTATTACATATTTGTATAAATCGCGGAGTCACCTAGTGCAG | 22800 fluorescence intensity (a.u.)
13 | GGCTTTCCAGTTGATAAATCAATCATCATCCCCTTGATCGCGGAGTCACCTAGTGCAG | 8410 fluorescence intensity (a.u.)
14 | GAAATTGAAGATGATGTGACTGAAAAGTTGTGTATATGACCGGAGTCACCTAGTGCAG | 17200 fluorescence intensity (a.u.)
15 | TGTTGACAAAATTAGCTGTTGCAACGCATACAGACTTCAACGGAGTCACCTAGTGCAG | 7410 fluorescence intensity (a.u.)
16 | TTTATAATAGTTAATATTTAATTGATCATTTGCTAATGAGCGGAGTCACCTAGTGCAG | 24900 fluorescence intensity (a.u.)
17 | TTCATATAATTTATAAGGGACATAATGTAATCACCCTATACGGAGTCACCTAGTGCAG | 10300 fluorescence intensity (a.u.)
18 | GCTAATTAATCTATTATTGATTTAGATGTATCGACCAGTTCGGAGTCACCTAGTGCAG | 53500 fluorescence intensity (a.u.)
19 | GCTTGATGACCAAGTATATATAAACATGTCAGTGATTATTCGGAGTCACCTAGTGCAG | 5670 fluorescence intensity (a.u.)
20 | TATCGATCGATTGATTGCTATAGCTAGGTCAAATCGATCGCGGAGTCACCTAGTGCAG | 28100 fluorescence intensity (a.u.)
21 | TTGACTGATTGCACGTCCAACCATAATTTCTTTTCGTCCACGGAGTCACCTAGTGCAG | 58600 fluorescence intensity (a.u.)

Row | Sequence | binding signal
22 | TCCGATTGATTACCTTCTATAAATACCTCACCCCACCCCTCGGAGTCACCTAGTGCAG | 57600 fluorescence intensity (a.u.)
23 | ATTAATGATTGATAGTCAGTCACTTAGCCATGTTATTTTGCGGAGTCACCTAGTGCAG | 65500 fluorescence intensity (a.u.)
24 | CATGACAGCGTGCTTGGATCAACCGCTTTTGTCTTCTCCACGGAGTCACCTAGTGCAG | 3780 fluorescence intensity (a.u.)
25 | TACACTGATTAGTGGATGATGATATAGTATCTTTGTATGTCGGAGTCACCTAGTGCAG | 45600 fluorescence intensity (a.u.)
26 | GACTTTAATGATGCTGACACCGGCTTAATTAGTATTGCGGCGGAGTCACCTAGTGCAG | 8560 fluorescence intensity (a.u.)
27 | TACCTTAATTTATTGATTGCACTCTTGTTCTCACACGGTTCGGAGTCACCTAGTGCAG | 53200 fluorescence intensity (a.u.)
28 | CTGCACAGTTAATTAAAGGAAAACTGGCGAAAACCCGGCACGGAGTCACCTAGTGCAG | 8360 fluorescence intensity (a.u.)
29 | GAAATTATTTGAAATTTTGACTGATTTTGAATGAATTTGACGGAGTCACCTAGTGCAG | 15200 fluorescence intensity (a.u.)
30 | GAGACCATATCATTGATAGATACATGCATGCATCCTACTACGGAGTCACCTAGTGCAG | 7660 fluorescence intensity (a.u.)
31 | ATCGTGATTGATGGCATTGGTATAGATTTCGAGCATTGGCCGGAGTCACCTAGTGCAG | 63900 fluorescence intensity (a.u.)
32 | TCCATAATTAGCGGCTGATTACTGTAGCATCACTGTAGCACGGAGTCACCTAGTGCAG | 31200 fluorescence intensity (a.u.)
33 | GATTAATGATTAATTAATAATATGTTAATGAGTTTTATCCCGGAGTCACCTAGTGCAG | 52500 fluorescence intensity (a.u.)
34 | AAACTTTAATTTATCAACCATAAAAGAAACAATTAGAAGGCGGAGTCACCTAGTGCAG | 6940 fluorescence intensity (a.u.)
35 | ATGACAGCAATTCCGATATCTAATAAGATTGAAAATATTGCGGAGTCACCTAGTGCAG | 14800 fluorescence intensity (a.u.)
36 | ATGTTCTTTCTTGATTAGACCATCTGATGCTTTGCGCAGTCGGAGTCACCTAGTGCAG | 4480 fluorescence intensity (a.u.)
37 | CACATACTATACTACATTAATTATATTCTGATGAAATCCGCGGAGTCACCTAGTGCAG | 4130 fluorescence intensity (a.u.)
38 | CATAATTGGTAAATTTGCGGGTTCAATTCCTGCTGGATGCCGGAGTCACCTAGTGCAG | 59500 fluorescence intensity (a.u.)
39 | ATAAAATTTTAAAATTTAAATTGTAGCCACAACTGATAAGCGGAGTCACCTAGTGCAG | 15500 fluorescence intensity (a.u.)
40 | CGCGTTGATTAATTAGTCAGTTCGTTAACAACCTCGACTACGGAGTCACCTAGTGCAG | 53000 fluorescence intensity (a.u.)
41 | ATATTTAATTTGATACTACCTATAAACCGCACAAGCTGCACGGAGTCACCTAGTGCAG | 16800 fluorescence intensity (a.u.)
42 | ATCCTTATTAATTTAATTTAACAAAGTCAACTTGATTTCCCGGAGTCACCTAGTGCAG | 23100 fluorescence intensity (a.u.)

Row | Sequence | binding signal
43 | AGCCCCTAAGCCAATCAATTAGCAGGCATCTTTACTCCTACGGAGTCACCTAGTGCAG | 18500 fluorescence intensity (a.u.)
44 | GTTGATGATGTGGCTTCTTGCTTGTCTTGCTTTATAGGAGCGGAGTCACCTAGTGCAG | 5720 fluorescence intensity (a.u.)
45 | CACTATAGTTACAGTGTAATTACATGCAAGTTACAGTGTACGGAGTCACCTAGTGCAG | 5020 fluorescence intensity (a.u.)
46 | GCAAATTGATAATTGAAACAGAATTCAGTCGTTTGTACAGCGGAGTCACCTAGTGCAG | 62700 fluorescence intensity (a.u.)
47 | TTTGTTGATTTGTTTTGGTTGGATTGATCTGTCGCTTATACGGAGTCACCTAGTGCAG | 25500 fluorescence intensity (a.u.)
48 | GTGGTTGTATTAAATATATTGATAGTTAGGTATATGAATACGGAGTCACCTAGTGCAG | 4110 fluorescence intensity (a.u.)
49 | TTTAATCACAAGCAAATCAATTAACTCATCCATACTCATCCGGAGTCACCTAGTGCAG | 24200 fluorescence intensity (a.u.)
50 | CATGATTTTACTTTCTTTTCAGGTCTTAGGAGTGAGCTTCCGGAGTCACCTAGTGCAG | 9930 fluorescence intensity (a.u.)
51 | GATAGATAGATAGATAGATAGATAGATTTGTTGGCTGTGTCGGAGTCACCTAGTGCAG | 63500 fluorescence intensity (a.u.)
52 | ATTTGATCTGATTTGATTAATTTTGCATGCACGCGAATGGCGGAGTCACCTAGTGCAG | 61700 fluorescence intensity (a.u.)
53 | GGTTCCACTATCAATCTTAGACAGTATAAACAGGTCAACACGGAGTCACCTAGTGCAG | 5380 fluorescence intensity (a.u.)
54 | TCTTTGATTGGTGGCGGTGTTGAATTGAATTGAATTGATCCGGAGTCACCTAGTGCAG | 46300 fluorescence intensity (a.u.)
55 | ACCCCGAGCTGATTATCTCTGAACGTACGATCAAGCCGTCCGGAGTCACCTAGTGCAG | 6180 fluorescence intensity (a.u.)
56 | ATATTCAGCTGATTGGGGCATTGGGTATTTGCAGTGAGCACGGAGTCACCTAGTGCAG | 18500 fluorescence intensity (a.u.)
57 | TGGTATATTAATTATTTCCTTTCCTTCCTTTCCCTTCCGACGGAGTCACCTAGTGCAG | 5690 fluorescence intensity (a.u.)
58 | CACCAATTTGATTGTTTTATTATTTTAAATCTTCAGTACTCGGAGTCACCTAGTGCAG | 14200 fluorescence intensity (a.u.)
59 | TCCTAGGTGATCTGGGTGATTGTGAGTGAGTTTTGTTTCGCGGAGTCACCTAGTGCAG | 4180 fluorescence intensity (a.u.)
60 | TTTAATTGATGGAGCGGTAATGGTAATAGTTCTTCACTCACGGAGTCACCTAGTGCAG | 57300 fluorescence intensity (a.u.)
61 | CTATTGATTGTTGGCGAGCATGTTCTTATCCAGTTGACTTCGGAGTCACCTAGTGCAG | 33100 fluorescence intensity (a.u.)
62 | CAGTTAATTGAGTTGATGGCCACTCCTCTGCTGCTCGTCGCGGAGTCACCTAGTGCAG | 60700 fluorescence intensity (a.u.)
